Holding throughout (settings): mRNA level, 48 h; actives raise or lower the signal
Read-out in assay [1]: Glutathione S-transferase M3 (GSTM3), GSTM3 (gene 2947)
The experiment in a line: LTEA_HepaRG_GSTM3: Life Technologies and Expression Analysis (LTEA) Assay for Glutathione S-transferase M3 (GSTM3) using HepaRG (AID 2283501). Summed up:
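HepaRG, plated 48 h, then serum-free induction medium; test chemical 48 h, duplicate; 100 uM top, half-log x8, 0.5% DMSO. Read-out: GSTM3 mRNA (TaqMan qRT-PCR, Fluidigm array). Bidirectional fit vs DMSO.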

Read-out in assay [2]: Heat shock 70 kDa protein 1 (HSPA1A), gene 3303
The experiment in a line: LTEA_HepaRG_HSPA1A: Life Technologies and Expression Analysis (LTEA) Assay for Heat shock 70 kDa protein 1 (HSPA1A) using HepaRG (AID 2283502). Summed up:
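Readout is HSPA1A transcript level by microfluidic qRT-PCR, normalized to three housekeeping genes and analysed for gain or loss of signal relative to 0.5% DMSO. Human HepaRG cultures received test chemicals for 48 h at up to 100 uM.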

Read-out in assay [3]: Hypoxia-inducible factor 1-alpha (Homo sapiens) (UniProt Q16665)
The experiment in a line: LTEA_HepaRG_HIF1A: Life Technologies and Expression Analysis (LTEA) Assay for Hypoxia-inducible factor 1 (HIF1A) Trancription factor using HepaRG (AID 2283503). Summed up:
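Differentiated HepaRG cells in serum-free induction medium exposed 48 h, in duplicate, to 8-point half-log series from 100 uM in 0.5% DMSO. HIF1A mRNA measured by TaqMan qRT-PCR, normalized to ACTB/GAPDH/POLR2A, fitted bidirectionally versus DMSO.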

Read-out in assay [4]: 3-Hydroxy-3-Methylglutaryl-CoA Synthase 2 (HMGCS2), HMGCS2 (gene 3158)
Put plainly: LTEA_HepaRG_HMGCS2: Life Technologies and Expression Analysis (LTEA) Assay for 3-Hydroxy-3-Methylglutaryl-CoA Synthase 2 (HMGCS2) using HepaRG (AID 2283504). Summed up:
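HepaRG, plated 48 h then switched to serum-free induction media; cmpd 8-pt, max 100 uM, 1/2-log, 0.5% DMSO, n=2, 48 h. HMGCS2 mRNA by Fluidigm TaqMan qRT-PCR, ACTB/GAPDH/POLR2A norm; bidirectional fit vs DMSO.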

Read-out in the next assay: HGF (gene 3082)
The experiment in a line: LTEA_HepaRG_HGF: Life Technologies and Expression Analysis (LTEA) Assay for Hepatocyte Growth Facto (HGF) using HepaRG (AID 2283505). Summed up: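 Read-out is HGF transcript level by qRT-PCR, normalized to three housekeeping genes, fitted bidirectionally against 0.5% DMSO vehicle. Human HepaRG cells received test chemicals for 48 h at up to 100 uM.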

Read-out in assay [5]: Insulin Like Growth Factor 1 (IGF1), IGF1 (gene 3479)
The experiment in a line: LTEA_HepaRG_IGF1: Life Technologies and Expression Analysis (LTEA) Assay for Insulin Like Growth Factor 1 (IGF1) using HepaRG (AID 2283506). Put shortly:
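HepaRG, plated 48 h, then switched to serum-free induction media; test chemical 8-pt half-log from 100 uM (0.5% DMSO), duplicate, 48 h. Lysis in RLT, TaqMan qRT-PCR, norm. ACTB/GAPDH/POLR2A. Bidirectional fit vs DMSO.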

Read-out in assay [6]: Insulin-like growth factor-binding protein 1 (IGFBP1), IGFBP1 (gene 3484)
Put plainly: LTEA_HepaRG_IGFBP1: Life Technologies and Expression Analysis (LTEA) Assay for Insulin-like growth factor-binding protein 1 (IGFBP1) using HepaRG (AID 2283508). Summed up: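 Thawed HepaRG cells are plated for 48 h, switched to serum-free induction medium, then dosed in duplicate for another 48 h (100 uM top, half-log steps). Lysates in RLT go to qRT-PCR, and gain or loss of signal is fitted relative to vehicle.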

Read-out in assay [7]: Interleukin 6 Receptor (IL6R), IL6R (gene 3570)
The experiment in a line: LTEA_HepaRG_IL6R: Life Technologies and Expression Analysis (LTEA) Assay for Interleukin 6 Receptor (IL6R) using HepaRG (AID 2283510). Put shortly:
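Readout is IL6R transcript level by TaqMan qRT-PCR, normalized to three housekeeping genes and fitted bidirectionally against 0.5% DMSO controls. Human HepaRG cells received chemicals for 48 h in serum-free induction medium, highest concentration 100 uM.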

Read-out in assay [8]: Potassium channel subfamily K member 1 (KCNK1), KCNK1 (gene 3775)
Put plainly: LTEA_HepaRG_KCNK1: Life Technologies and Expression Analysis (LTEA) Assay for Potassium channel subfamily K member 1 (KCNK1) using HepaRG (AID 2283511). Put shortly: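 Differentiated human HepaRG cells in serum-free induction medium were exposed in duplicate for 48 h to 8 half-log concentrations up to 100 uM in 0.5% DMSO. KCNK1 mRNA was measured by TaqMan qRT-PCR, normalized to ACTB, GAPDH and POLR2A, and fitted bidirectionally versus DMSO.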

Read-out in assay [9]: Keratin 19 (KRT19), KRT19 (gene 3880)
The experiment in a line: LTEA_HepaRG_KRT19: Life Technologies and Expression Analysis (LTEA) Assay for Keratin 19 (KRT19) using HepaRG (AID 2283512). Put shortly:
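KRT19 transcript levels, measured by Fluidigm qRT-PCR against three housekeeping genes, are fitted for gain or loss of signal relative to DMSO. Human HepaRG cells receive test chemicals (top 100 uM, half-log steps, 0.5% DMSO) for 48 hours.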

Read-out in assay [10]: JUN Transcription Factor, JUN (gene 3725)
Put plainly: LTEA_HepaRG_JUN: Life Technologies and Expression Analysis (LTEA) Assay for JUN Transcription Factor using HepaRG (AID 2283513). Summed up: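 Cells plated 48 h, medium switched to serum-free induction medium, then dosed 48 h (100 uM top, half-log dilutions, 0.5% DMSO). RNA isolated; JUN measured by qRT-PCR against three housekeeping genes; gain or loss fitted relative to DMSO.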

Read-out in assay [11]: Lipase C (LIPC), LIPC (gene 3990)
Put plainly: LTEA_HepaRG_LIPC: Life Technologies and Expression Analysis (LTEA) Assay for Lipase C (LIPC) using HepaRG (AID 2283514). Put shortly: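 Differentiated human HepaRG cells in serum-free induction medium were exposed in duplicate for 48 h to eight concentrations (top 100 uM, half-log steps, 0.5% DMSO). LIPC mRNA was quantified by TaqMan qRT-PCR, normalized to ACTB, GAPDH and POLR2A, with bidirectional fitting versus DMSO.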

Read-out in assay [12]: Lipoprotein lipase (LPL), LPL (gene 4023)
The experiment in a line: LTEA_HepaRG_LPL: Life Technologies and Expression Analysis (LTEA) Assay for Lipoprotein lipase (LPL) using HepaRG (AID 2283515). Summed up: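 Differentiated human HepaRG cells in serum-free induction medium were exposed in duplicate for 48 h to eight half-log concentrations (top 100 uM) in 0.5% DMSO. LPL mRNA was quantified by TaqMan qRT-PCR, normalized to ACTB, GAPDH and POLR2A.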

Read-out in assay [13]: MicroRNA 122 (MIR122), gene 406906
Put plainly: LTEA_HepaRG_MIR122: Life Technologies and Expression Analysis (LTEA) Assay for MicroRNA 122 (MIR122) using HepaRG (AID 2283516). Also: the transcript read is the microRNA miR-122. Put shortly:
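HepaRG plated 48 h, switched to serum-free induction medium, then treated in duplicate for 48 h (100 uM top, half-log steps, 0.5% DMSO vehicle). RNA isolated, qRT-PCR performed, concentration-response fitted both directions relative to DMSO.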

Read-out in assay [14]: matrix metalloproteinase-10 (MMP10), MMP10 (gene 4319)
Put plainly: LTEA_HepaRG_MMP10: Life Technologies and Expression Analysis (LTEA) Assay for matrix metalloproteinase-10 (MMP10) using HepaRG (AID 2283517). Summed up:
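HepaRG, collagen I, ~100,000 cells/well; serum-free induction medium; 48 h exposure, duplicate, 8-pt half-log to 100 uM, 0.5% DMSO. Readout: TaqMan qRT-PCR, normalized to ACTB/GAPDH/POLR2A; bidirectional fit vs DMSO.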

Read-out in the next assay: MYC, MYC (gene 4609)
The experiment in a line: LTEA_HepaRG_MYC: Life Technologies and Expression Analysis (LTEA) Assay for MYC using HepaRG (AID 2283518). Put shortly:
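HepaRG, ~100,000 cells/well, collagen I; 48 h plating; serum-free induction medium; 48 h dosing, duplicate, 100 uM top, half-log, 0.5% DMSO; total RNA → qRT-PCR MYC; gain/loss fit vs DMSO.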

Read-out in assay [15]: matrix metalloproteinase-3 (MMP3), MMP3 (gene 4314)
Put plainly: LTEA_HepaRG_MMP3: Life Technologies and Expression Analysis (LTEA) Assay for matrix metalloproteinase-3 (MMP3) using HepaRG (AID 2283519). Put shortly:
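Differentiated human HepaRG cells, plated 48 h on collagen I, were exposed in duplicate for 48 h in serum-free induction medium to eight half-log concentrations up to 100 uM in 0.5% DMSO. MMP3 mRNA was quantified by TaqMan qRT-PCR, normalised to ACTB, GAPDH and POLR2A.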

Read-out in assay [16]: Paternally Expressed 10 (PEG10), PEG10 (gene 23089)
Put plainly: LTEA_HepaRG_PEG10: Life Technologies and Expression Analysis (LTEA) Assay for Paternally Expressed 10 (PEG10) using HepaRG (AID 2283520). Summed up: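 HepaRG, 48 h post-plating → serum-free induction medium → 48 h chemical exposure (duplicate, 8-pt, max 100 uM, half-log, 0.5% DMSO) → lysis in RLT → TaqMan qRT-PCR for PEG10, ACTB/GAPDH/POLR2A normalisation.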

As usually defined, the AC50 is the midpoint of the concentration-response curve, whichever way the signal moves.

Calls of active or inactive are those of the source. The calls were made as follows: active = hit-call score of the fitted dose curve at least 0.9, where 1 is the maximum; inactive = score below 0.9.

Sequence of Hypoxia-inducible factor 1-alpha (Homo sapiens) (Q16665 whole entry, looked up): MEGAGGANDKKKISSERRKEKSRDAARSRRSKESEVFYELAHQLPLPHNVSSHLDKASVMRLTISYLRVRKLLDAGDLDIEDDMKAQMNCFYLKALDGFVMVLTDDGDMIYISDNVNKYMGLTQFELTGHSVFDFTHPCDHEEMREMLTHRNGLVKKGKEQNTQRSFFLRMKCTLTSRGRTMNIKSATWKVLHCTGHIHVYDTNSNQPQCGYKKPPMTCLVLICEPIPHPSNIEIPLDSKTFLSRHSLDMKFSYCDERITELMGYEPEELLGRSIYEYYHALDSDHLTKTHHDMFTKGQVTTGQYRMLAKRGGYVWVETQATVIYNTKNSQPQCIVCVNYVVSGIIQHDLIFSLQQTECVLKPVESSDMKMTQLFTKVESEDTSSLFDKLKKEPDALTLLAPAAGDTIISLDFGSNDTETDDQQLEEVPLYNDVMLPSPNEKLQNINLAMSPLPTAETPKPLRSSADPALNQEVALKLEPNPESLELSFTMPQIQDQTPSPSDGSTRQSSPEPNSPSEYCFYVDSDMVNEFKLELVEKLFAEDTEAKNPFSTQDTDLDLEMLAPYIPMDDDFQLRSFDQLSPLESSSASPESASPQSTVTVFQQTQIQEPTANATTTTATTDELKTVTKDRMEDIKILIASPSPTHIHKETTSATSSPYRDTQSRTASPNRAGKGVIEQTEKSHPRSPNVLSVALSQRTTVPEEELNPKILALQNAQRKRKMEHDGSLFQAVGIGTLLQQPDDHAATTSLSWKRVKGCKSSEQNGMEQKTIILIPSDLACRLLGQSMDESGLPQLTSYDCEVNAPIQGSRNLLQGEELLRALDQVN

As for `c1ccc(NNc2ccccc2)cc1`, the result (in assay [1]; in assay [2]; in [3]; in assay [4]; in the assay with HGF (gene 3082); in assay [5]) was inactive. Also, the result in assay [6], in assay [7], in assay [8], in assay [9], in assay [10] and in [11] was inactive. For the same compound, the outcome in assay [12] was “inactive”; in [13], “inactive”; in assay [14], “inactive”; in the assay with MYC, MYC (gene 4609) it was “inactive”; in assay [15] it was “inactive”; in [16] it was “inactive”.
Consider `CO[C@@H]1[C@H](OC(=O)NC(=O)CCl)CC[C@]2(CO2)[C@H]1[C@@]1(C)O[C@@H]1CC=C(C)C`, for which the compound was called inactive (in assay [1]; in assay [2]; in [3]; in assay [4]; with HGF (gene 3082); in [6]). Further, the result in [7], in assay [8], in assay [9], in assay [10], in assay [11] and in assay [12] was inactive. The outcome is “inactive” in assay [13]; “inactive” in [14]; “inactive” in the assay with MYC, MYC (gene 4609); “inactive” in assay [15]; “inactive” in [16]. In addition, the AC50 in assay [5] was 3.17 µM (active).
As for `Oc1ccccc1Cl`, the compound was called inactive (in assay [1]; in assay [2]; in assay [3]; in assay [4]; in the assay with HGF (gene 3082); in assay [5]). Besides, the call in assay [6], in assay [7], in assay [8], in assay [9], in assay [10] and in assay [11] was inactive. The outcome was “inactive” in assay [12]; “inactive” in assay [13]; “inactive” in assay [14]; “inactive” with MYC, MYC (gene 4609); “inactive” in [15]; “inactive” in [16].

The values are drawn from PubChem BioAssay (EPA / NIEHS).
